Inconclusive results are not listed. Active and inactive are the calls of the source. Unless noted, the call rests on the fitted dose curve; in most records, active means well fitted curve in the direction sought with a large enough effect; inconclusive means small, poorly fitted or top-dose-only effect, or another doubt; inactive means no such curve, though single readings can be large; an effect the other way counts as inactive or inconclusive.
Columns and labels:
[1] = Cell Viability - LYMP2-007 (AID 979);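 further: cells exposed to compound for 24 h before reading; nearly all actives have a fitted effect of over 60% in size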; further: potency means the concentration at half of the fitted maximal effect
Outline: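 Human lymphoblastoid LYMP2-007 cells (2500/well) preincubated 5 h at 37 C, then treated 24 h at 37 C in complete medium. Viability by CellTiter-Glo ATP luminescence after 30 min at room temperature; AC50 from Hill fits.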

[2] = Cell Viability - LYMP2-008 (AID 980); further: nearly all actives have a fitted effect of over 60% in size; further: potency means the concentration at half of the fitted maximal effect
Outline: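 LYMP2-008 lymphoblastoid cells (2500/well) plated 5 h, then treated 24 h at 37 C in complete medium. Viability read as intracellular ATP by CellTiter-Glo luminescence after 30 min at room temperature; AC50 from Hill fits.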

[3] = Cell Viability - LYMP2-010 (AID 981); further: nearly all actives have a fitted effect of over 55% in size; further: potency means the concentration at half of the fitted maximal effect
Outline: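 Human lymphoblastoid LYMP2-010 cells (2500/well) treated 24 h at 37 C in complete medium; viability read as intracellular ATP by CellTiter-Glo luminescence. AC50 from Hill fits of concentration-response data; tetraoctylammonium bromide positive control.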

[4] = Cell Viability - LYMP2-012 (AID 982);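 further: cellular ATP by luciferase luminescence where a drop means cytotoxicity; cells exposed to compound for one day before reading; nearly all actives have a fitted effect of over 55% in size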; further: potency means the concentration at half of the fitted maximal effect
[5] = Cell Viability - LYMP2-014 (AID 983); further: nearly all actives have a fitted effect of over 50% in size; further: potency means the concentration at half of the fitted maximal effect
Outline: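 LYMP2-014 human lymphoblastoid cells, 2500/well, treated 24 h at 37 C in complete medium; viability by CellTiter-Glo ATP luminescence after 30 min at room temperature. AC50 from Hill fits of qHTS concentration-response; tetraoctylammonium bromide positive control.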

[6] = Cell Viability - LYMP2-016 (AID 984); further: nearly all actives have a fitted effect of over 55% in size; further: potency means the concentration at half of the fitted maximal effect
Outline: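 Human lymphoblastoid LYMP2-016 cells, 2500 per well, treated with compounds for 24 h at 37 C. Viability read as intracellular ATP by CellTiter-Glo luminescence after 30 min at room temperature; AC50 from Hill fits of concentration-response.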

[7] = Cell Viability - LYMP2-020 (AID 986); further: nearly all actives have a fitted effect of over 55% in size; further: potency means the concentration at half of the fitted maximal effect
Outline: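 Human lymphoblastoid LYMP2-020 cells (2500/well) preincubated 5 h at 37 C, then treated 24 h at 37 C. Viability measured as intracellular ATP by CellTiter-Glo luminescence after 30 min at room temperature; AC50 from Hill fits.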

[8] = Cell Viability - LYMP2-022 (AID 987); further: nearly all actives have a fitted effect of over 55% in size; further: potency means the concentration at half of the fitted maximal effect
Outline: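 LYMP2-022 lymphoblastoid cells (2500/well, complete medium) were treated with compounds for 24 hours at 37 C; intracellular ATP was then read by CellTiter-Glo luminescence after 30 min at room temperature. AC50 values were derived from Hill-equation fits.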

[9] = Cell Viability - LYMP2-024 (AID 988); further: nearly all actives have a fitted effect of over 60% in size; further: potency means the concentration at half of the fitted maximal effect
Outline: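 Human lymphoblastoid LYMP2-024 cells (2500/well) rested 5 hr, then treated with compound for 24 hr at 37 C in complete medium. Viability was measured as intracellular ATP by CellTiter-Glo luminescence. AC50 values came from Hill-equation fits.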

[10] = Cell Viability - LYMP2-026 (AID 989); further: nearly all actives have a fitted effect of over 50% in size; further: potency means the concentration at half of the fitted maximal effect
Outline: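 Human lymphoblastoid LYMP2-026 cells, 2500/well, exposed to compound 24 h at 37 C in complete medium. Viability as intracellular ATP by CellTiter-Glo luminescence; AC50 from Hill fits of qHTS concentration-response.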

[11] = Cell Viability - LYMP1-002 - Assay at 24 hr (AID 993); further: potency means the concentration at half of the fitted maximal effect
Outline: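 Human lymphoblastoid LYMP1-002 cells (2500/well) treated 24 h at 37 °C; viability as intracellular ATP by CellTiter-Glo luminescence. Tetraoctylammonium bromide as positive control; AC50 from Hill-equation fits of qHTS concentration-response.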

[12] = Cell Viability - LYMP1-002 - Assay at 40 hr (AID 994); further: nearly all actives have a fitted effect of over 60% in size; further: potency means the concentration at half of the fitted maximal effect
Outline: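 LYMP1-002 human lymphoblastoid cells (2500/well, complete medium) were treated with compounds for 40 hr at 37 C. Intracellular ATP was measured by CellTiter-Glo luminescence, and AC50 values came from Hill-equation fits of concentration-response data; tetraoctylammonium bromide was the positive control.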

[13] = target: Alpha-galactosidase A (Homo sapiens) (UniProt P06280); test: Counterscreen for Glucocerebrosidase Inhibitors: qHTS Assay for Human alpha-Galactosidase at pH 4.5 (AID 992); further: 0% is about no effect
Outline: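 Read-out is 4-methylumbelliferone fluorescence (365 nm excitation, 440 nm emission) after a pH 10 NaOH/glycine stop. Reactions held 2 nM enzyme and 80 uM substrate at pH 4.5 for 20 min at room temperature.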

[14] = target: alpha-glucosidase (Oryza sativa, rice) (UniProt Q653V4); test: Counterscreen for Glucocerebrosidase Inhibitors: qHTS Assay for Rice alpha-Glucosidase at pH 5.0 (AID 997);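 further: 0% = full activity with enzyme and -100% = basal without enzyme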
Outline: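 Rice alpha-glucosidase (4 nM final) with 400 uM 4-methylumbelliferyl-alpha-D-glucopyranoside in citrate buffer pH 5.0, 20 min at room temperature, stopped at pH 10; fluorescence 365/440 nm, compounds 0.7 nM–77 uM, AC50 from Hill fits.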

[15] = target: DNA repair nuclease/redox regulator APEX1 (Homo sapiens) (UniProt P27695); test: qHTS Validation Assay for Inhibitors of the Human Apurinic/apyrimidinic Endonuclease 1 (APE1) (AID 1705;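 further: TAMRA fluorescence gain over two minutes as APE1 cuts a quenched THF abasic duplex; on the % scale 0 is the no-effect control and ±100 the full control effect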)
Outline: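 Fluorogenic double-stranded THF abasic-site substrate (5'-TAMRA/3'-BHQ-2), 50 nM final. Enzyme preincubated with compound 15 min at room temperature, then substrate added. Kinetic fluorescence (ex 525/em 598 nm) read three times at 60 s intervals; activity taken as third-minus-first read difference.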

[16] = target: Endonuclease 4 (Escherichia coli (strain K12)) (UniProt P0A6C1); test: Counterscreen for APE1 Inhibitors: qHTS Validation Assay for Inhibitors of Endonuclease IV (AID 1708); further: on the % scale 0 is the no-effect control and ±100 the full control effect
Outline: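 Concentration-response counterscreen run identically to the APE1 assay: 15 min room-temperature preincubation of 2 nM enzyme with compound, reaction started with 50 nM quenched abasic DNA, progress taken from kinetic fluorescence.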

[17] = qHTS for differential inhibitors of proliferation of Plasmodium falciparum line 7G8 (AID 1815);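 further: potency means the concentration at half of the fitted maximal effect; parasite growth measured after three days of incubation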
[18] = Counterscreen for APE1 Inhibitors: Fluorescent Dye Displacement Validation Assay (AID 1707);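 further: plate controls were ThO with dsDNA and no compound for no effect and ThO without dsDNA for full effect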
Outline: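 ThO 250 nM + dsDNA 50 nM (THF abasic site, 5'-TAMRA), Tris-HCl pH7.5/50mM NaCl/2 mM MgCl2/0.01% Tween-20; compounds pin-transferred; ex 480/em 540 nm endpoint. Neutral = no compound; no-DNA ThO wells = negative control.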

[19] = qHTS Assay for Lipid Storage Modulators (AID 1519; calls by dose curve; on activity change, negative = inhibition: on the % scale 0 is the no-effect control and ±100 the full control effect); details: Drosophila S3 cells, BODIPY lipid droplet/cell ratio, laser cytometry, cells loaded with oleic acid
Outline: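 Cells seeded at 5,000 per well were treated with compounds over a concentration series and loaded with oleic acid (400 uM, as added). Lipid droplet fluorescence (488 nm excitation, 500-530 nm channel) was read by laser-scanning cytometry and normalized to 20 uM Triacsin C.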

Sequence of DNA repair nuclease/redox regulator APEX1 (Homo sapiens) (P27695 whole entry, looked up): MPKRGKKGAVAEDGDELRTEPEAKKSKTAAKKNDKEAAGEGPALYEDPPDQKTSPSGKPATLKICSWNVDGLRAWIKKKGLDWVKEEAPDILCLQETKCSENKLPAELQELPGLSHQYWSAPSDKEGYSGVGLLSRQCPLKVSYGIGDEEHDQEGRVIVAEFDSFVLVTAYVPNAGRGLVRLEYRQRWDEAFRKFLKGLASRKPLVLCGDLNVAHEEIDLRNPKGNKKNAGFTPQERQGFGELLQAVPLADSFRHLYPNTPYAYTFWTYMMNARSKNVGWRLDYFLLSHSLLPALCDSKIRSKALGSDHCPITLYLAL
Sequence of Alpha-galactosidase A (Homo sapiens) (P06280 whole entry, looked up): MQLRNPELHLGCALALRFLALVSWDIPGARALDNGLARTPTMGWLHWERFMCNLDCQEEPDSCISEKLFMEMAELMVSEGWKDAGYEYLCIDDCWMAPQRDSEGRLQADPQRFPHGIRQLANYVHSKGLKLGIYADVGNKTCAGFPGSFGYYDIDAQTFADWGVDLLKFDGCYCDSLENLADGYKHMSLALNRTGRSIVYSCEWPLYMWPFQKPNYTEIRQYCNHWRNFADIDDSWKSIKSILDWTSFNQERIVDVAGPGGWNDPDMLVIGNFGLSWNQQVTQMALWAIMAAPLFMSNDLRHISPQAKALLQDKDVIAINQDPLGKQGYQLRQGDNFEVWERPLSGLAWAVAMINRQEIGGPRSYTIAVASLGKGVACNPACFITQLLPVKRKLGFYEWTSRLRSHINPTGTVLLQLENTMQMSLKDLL

CCCCCCCCCCCCCCCC[n+]1ccccc1
active: Potency [1] 12.6 µM | Potency [2] 15.8 µM | Potency [3] 15.8 µM | Potency [4] 12.6 µM | Potency [5] 12.6 µM | Potency [6] 15.8 µM | Potency [7] 15.8 µM | Potency [8] 12.6 µM | Potency [9] 15.8 µM | Potency [10] 15.8 µM | Potency [11] 15.8 µM | Potency [12] 7.94 µM

CC(C)(C)c1ccc(O)c(O)c1
active: Potency [1] 39.8 µM | Potency [2] 50.1 µM | Potency [3] 31.6 µM | Potency [4] 39.8 µM | Potency [6] 50.1 µM | Potency [7] 50.1 µM | Potency [8] 39.8 µM | Potency [9] 25.1 µM

O=[N+]([O-])c1ccc(-c2nc(-c3ccc(F)cc3)c(-c3ccncc3)[nH]2)cc1
inactive: outcome [13] | outcome [14] | outcome [15] | outcome [16]
active: Potency [17] 4.47 µM

Nc1cccc2c(N)cccc12
inactive: Potency [1] | Potency [2] | Potency [3] | Potency [4] | Potency [5] | Potency [6] | Potency [7] | Potency [8] | Potency [9] | Potency [10] | Potency [11] | Potency [12]

Oc1ccccc1
inactive: Potency [1] | Potency [2] | Potency [3] | Potency [4] | Potency [5] | Potency [6] | Potency [7] | Potency [8] | Potency [9] | Potency [10] | Potency [11] | Potency [12]

CCCCC(CC)COC(=O)c1ccccc1C(=O)O (configuration not stated)
inactive: Potency [1] | Potency [2] | Potency [3] | Potency [4] | Potency [5] | Potency [6] | Potency [7] | Potency [8] | Potency [9] | Potency [10] | Potency [11] | Potency [12]

C1=CC2C3C=CC(C3)C2C1 (configuration not stated)
inactive: Potency [1] | Potency [2] | Potency [3] | Potency [4] | Potency [5] | Potency [6] | Potency [7] | Potency [8] | Potency [9] | Potency [10] | Potency [11] | Potency [12]

C[C@]12CCC(=O)C=C1CC[C@@H]1[C@@H]2[C@@H](O)C[C@@]2(C)[C@H]1CC[C@]2(O)C(=O)COC(=O)CCC(=O)O
inactive: outcome [15] | outcome [18] | outcome [16]

c1ccc2occc2c1
inactive: Potency [1] | Potency [2] | Potency [3] | Potency [4] | Potency [5] | Potency [6] | Potency [7] | Potency [8] | Potency [9] | Potency [10] | Potency [11] | Potency [12]

Nc1ccc(O)cc1
active: Potency [1] 31.6 µM | Potency [2] 39.8 µM | Potency [3] 25.1 µM | Potency [4] 31.6 µM | Potency [5] 39.8 µM | Potency [6] 50.1 µM | Potency [7] 31.6 µM | Potency [8] 25.1 µM | Potency [9] 25.1 µM | Potency [10] 50.1 µM | Potency [11] 39.8 µM | Potency [12] 50.1 µM

CC(C)N(CCC(=O)c1ccc2ccccc2c1)Cc1ccccc1
inactive: outcome [13] | outcome [14] | outcome [15] | outcome [18] | outcome [16]

O=C(c1ccccc1)c1ccccc1
inactive: Potency [1] | Potency [2] | Potency [3] | Potency [4] | Potency [5] | Potency [6] | Potency [7] | Potency [8] | Potency [9] | Potency [10] | Potency [11] | Potency [12]

OCc1c[nH]c2ccccc12
7.12%: max response ([19]; measured here: lipid channel max response)
0.192%: max response ([19]; measured here: cell count channel max response)
inactive: Potency [1] | Potency [2] | Potency [3] | Potency [4] | Potency [5] | Potency [6] | Potency [7] | Potency [8] | Potency [9] | Potency [10] | Potency [11] | Potency [12] | activity change, negative = inhibition ([19]; at 57.5 µM (top of the series)) 3.03%

CC(C)C(C)(C)C(C)(C)C(C)(C)S
inactive: Potency [1] | Potency [2] | Potency [3] | Potency [4] | Potency [5] | Potency [6] | Potency [7] | Potency [8] | Potency [9] | Potency [10] | Potency [11] | Potency [12]

COc1cc(C=O)ccc1O
inactive: Potency [1] | Potency [2] | Potency [3] | Potency [4] | Potency [5] | Potency [6] | Potency [7] | Potency [8] | Potency [9] | Potency [10] | Potency [11] | Potency [12]

O=C(NO)c1ccccc1
inactive: Potency [1] | Potency [2] | Potency [3] | Potency [4] | Potency [5] | Potency [6] | Potency [7] | Potency [8] | Potency [9] | Potency [10] | Potency [11] | Potency [12]

CCCC(=O)c1cc(O)c(O)cc1O
inactive: Potency [2] | Potency [4] | Potency [5] | Potency [6] | Potency [7] | Potency [8] | Potency [10] | Potency [11] | Potency [12]

From PubChem BioAssay (NCATS)
